Screens as filed in PubChem.
Sampled rows, rich in hits. Any-hit rate of the full collection: about 19%.
TDP1 cell noCPT: qHTS for Inhibitors of human tyrosyl-DNA phosphodiesterase 1 (TDP1): qHTS in cells in absence of CPT; DT40 Tdp1-/- hTDP1 cells, no CPT, ATP luminescence, 48 h; Potency, µM (doses to about 46.2 µM), for inactives: top-dose activity change, negative = growth inhibition, usual class: inhibitors; hit rate 15% among 420,000; AID 686978, 2013; note: nearly all actives have a fitted effect of over 55% in size
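Compound effects on proliferation are scored in DT40 Tdp1-/-;hTDP1 cells in the absence of CPT. ATP levels (CellTiter-Glo luminescence) are recorded after a ≥48 hr, 37 °C incubation.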
HT1080 IDH1KD tx: HT-1080 IDH1 knockdown cell toxicity (counter line); Potency, µM (highest dose often 46.1 µM), for inactives: at the highest dose activity, negative = toxicity, hits mostly cytotoxic; hit rate 2% among 360,000; HT-1080 IDH1 knockdown viability, ATP luminescence, 48 h;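 note: 0% = DMSO wells and -100% = cell-free medium wells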
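After a 2 h attachment period, IDH1KD HT-1080 cells took pin-transferred compound for 48 h at 37 °C; ATP-based luminescence after 10 min room-temperature reagent incubation reported viability.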
KB-3-1 cytotox: kills parental KB-3-1 adenocarcinoma cells | KB-3-1 viability, CellTiter-Glo ATP luminescence, 72 h | Potency, µM (titrated, usually from 46.1 µM), actives largely listed as cytotoxic | hit rate 1.4% among 400,000; note: nearly all actives have a fitted effect of over 60% in size
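Using CellTiter-Glo luminescence, growth of non-resistant KB-3-1 adenocarcinoma cells is assessed 72 h after pin-tool compound addition at 37 °C. Normalized responses across the concentration series yield fitted curves.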
KB-V1 MDR tox: KB-V1 MDR subline cytotoxicity | KB-V1 MDR cells viability, CellTiter-Glo, 72 h | Potency, µM (highest dose often 46.1 µM), hits mostly cytotoxic | hit rate 3.4% among 400,000 | AID 1347076; note: nearly all actives have a fitted effect of over 60% in size
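KB-V1 cells (P-gp-expressing MDR subline of KB-3-1) in phenol-red-free DMEM with 10% FBS were exposed to library compounds over a concentration series for 72 h at 37 degrees C. Viability read by CellTiter-Glo luminescence; concentration-effect curves fitted after normalization.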
HT1080-NT tox: kills 2HG-producing HT-1080-NT fibrosarcoma cells. AID 686970. Potency, µM (highest dose often 46.1 µM), for the others: top-dose activity, negative = less viability, usual class: cytotoxic. HT-1080-NT fibrosarcoma viability, CellTiter-Glo ATP luminescence, 48 h. hit rate 1.6% among 360,000;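 note: NT is the 2HG producing partner of a matched IDH1 knockdown line; 0% = DMSO-treated cells and -100% = media-only wells without cells; nearly all actives have a fitted effect of over 55% in size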
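A 48-hour cytotoxicity screen used HT-1080-NT cells plated 2 hours before compound delivery. ATP-based CellTiter-Glo luminescence measured viability, normalized to DMSO and no-cell controls.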
TDP1 cell CPT: DT40-hTDP1 cell growth loss with CPT. chicken DT40 Tdp1-/-;hTDP1 cells + 20 nM CPT, ATP luminescence, 48 h. Potency, µM (highest dose often 46.2 µM), without a hit: top-dose activity change, negative = growth inhibition, usual class: inhibitors. hit rate 12% among 420,000; note: nearly all actives have a fitted effect of over 55% in size
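Chicken DT40 Tdp1-/- cells stably complemented with human TDP1 were seeded at 400 cells/well in medium containing 20 nM camptothecin, exposed to pin-transferred compounds, and grown at 37 °C for at least 48 hr. Viability was read as ATP luminescence.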
Numbers without * were called inactive; i = inactive; ? = inconclusive; · = no result given; [ ] = another dose, or the depositor's remark. Calls come from the whole dose curve; as a rule, active = well fitted curve in the direction sought with a large enough effect; inconclusive = small, poorly fitted or top-dose-only effect, or another doubt; inactive = no such curve, though single readings can be large; an effect the other way counts as inactive or inconclusive. Unless noted, % is set by controls: 0 for no effect and ±100 for the full control effect; potency is the fitted concentration of half-maximal effect.

SMILES | TDP1 cell noCPT | HT1080 IDH1KD tx | KB-3-1 cytotox | KB-V1 MDR tox | HT1080-NT tox | TDP1 cell CPT
Cc1ccc(OCc2nc(-c3ccc(C(=O)N4CCN(c5cccc(C(F)(F)F)c5)CC4)cc3)oc2C)cc1 | ? | · | i | i | · | 16.4µM*
O=C1N=C(N2CCOCC2)S/C1=C\c1ccc(-c2ccccc2Cl)o1 | ? | 10.4% | i | i | 14.7% | -22.4%
Cc1ccc(C)c(/C(O)=C2\C(=O)C(=O)N(CCCn3ccnc3)C2c2cccnc2)c1 (centres undefined) | -23.5% | -2.3% | i | i | 2.2% | -7.3%
O=C(N/N=C/c1ccc(O)cc1)c1csc2ccccc12 | 0.259µM* | 2.5%[9.24 µM] | i | i | -2.0% | ?
CN1CCC(N(C)C(=O)c2cccc(S(=O)(=O)N3CCOCC3)c2)CC1 | -12.5% | 8.7% | i | i | 6.3% | 0.0%
CN(C)CCCN1c2ccccc2CCc2ccc(Cl)cc21 | 10.3µM* | 20.6µM* | i | ? | ? | 14.6µM*
COC(=O)c1ccn(-c2nc(-c3ccc(Cl)cc3)cc(C(F)(F)F)n2)n1 | ? | · | i | i | · | ?
C=CCn1c(SCC(=O)c2c(N)n(CCC)c(=O)n(C)c2=O)nc2sc(CC)cc2c1=O | 5.8µM* | 5.0% | ? | ? | 9.6% | 6.51µM*
Cc1cc(C)c2nc(NC(=O)C3CSC4(C)CCC(=O)N34)sc2c1 (centres undefined) | 3.66µM* | -9.9% | i | i | -9.4% | -44.9%
COc1ccc(-c2cc(C(=O)N/N=C/c3ccc4c(c3)OCO4)c3ccccc3n2)c(OC)c1 | 1.84µM* | -23.0% | i | i | -21.3% | 9.2µM*
COc1ccc(-c2nc3sc(CCNC(=O)c4cccc(C(F)(F)F)c4)c(C)n3n2)cc1 | ? | · | i | i | · | ?
CCCCn1nnnc1C(CCc1ccccc1)N1CCN(C/C=C/c2ccccc2)CC1 (centres undefined) | 23.1µM* | ? | i | i | ? | ?
N#Cc1cc(C(=O)c2cc(Cl)ccc2O)cn(CC2CCCO2)c1=O (centres undefined) | 20.6µM* | -4.2% | i | i | -0.1% | ?
O=C1N/C(=N/c2ccccn2)SC1Cc1ccccc1 (centres undefined) | ? | 10µM* | i | ? | ? | ?
CCc1ccccc1NC(=O)CN(c1ccccc1OC)S(=O)(=O)c1ccc(C)cc1 | 18.4µM* | · | i | i | · | ?
CCOc1ccccc1C(=O)N(CN1CCCC1=O)c1cccc(Cl)c1 | 9.2µM* | -0.5% | i | 11.6µM* | -1.0% | 14.6µM*
COc1ccc(N(CC(=O)NCCc2ccc(C)cc2)S(=O)(=O)c2c(C)nn(C)c2C)cc1 | ? | · | i | i | · | ?
Cc1ccc2oc(-c3ccc(C)c(NC(=O)C(C)(C)Oc4ccc(Cl)cc4)c3)nc2c1 | ? | · | i | i | · | ?
Cc1ccc(C(=O)Nc2ccccc2C(=O)N2CC(C)OC(C)C2)cc1 (centres undefined) | -16.6% | 4.4% | i | i | 3.5% | -26.2%
O=C(C[C@@H]1C/C=C/CC[C@H](Cc2ccc(F)cc2)C(=O)OCCNC1=O)N[C@H](CO)Cc1ccccc1 | 11.6µM* | -0.8% | i | i | 0.6% | 20.6µM*
Cc1cc(Br)ccc1SCC(=O)OCC(O)=C(C#N)c1nc2ccccc2[nH]1 | 4.61µM* | 7.0% | ? | ? | 6.3% | 4.61µM*
O=C1CN(C(=O)c2ccco2)C(c2ccccc2)c2cc(Cl)ccc2N1 (centres undefined) | 16.4µM* | 7.5% | i | i | 0.1% | 16.4µM*
CC1(c2ccc(Cl)cc2)CC(C)(C)N(C(=O)c2ccccc2)c2ccccc21 (centres undefined) | ? | · | i | ? | · | ?
CCOC(=O)c1c(NC(=O)CSc2nnc(Cc3ccccc3)o2)sc(C)c1C | ? | -2.3% | i | i | -10.5% | ?
COc1ccc(CCNC(=O)c2ccc(-c3cccc([N+](=O)[O-])c3)o2)cc1OC | 20.6µM* | -16.2% | i | i | -11.3% | ?
SMILES | TDP1 cell noCPT | HT1080 IDH1KD tx | KB-3-1 cytotox | KB-V1 MDR tox | HT1080-NT tox | TDP1 cell CPT
O=C(/C=C/c1ccccc1)/C=C/c1ccccc1 | · | ? | ? | ? | -17.4% | 5.17µM*
NC(c1csc(Nc2cc(NCc3ccco3)ncn2)n1)c1ccccc1Cl (centres undefined) | 14.6µM* | -13.8% | i | i | ? | 20.6µM*
CCc1ccc(-n2nc(CO)c(C(=O)NCCOC)n2)cc1 | -19.8% | · | · | · | · | -16.4%
COc1ccc(C(=O)NCC(=O)OCC(=O)N2CCc3ccccc32)cc1 | 2.0% | 16.2% | i | i | 3.6% | 1.6%
Oc1ccc(C=NNC(=S)Nc2ccccc2)nc1 | 5.17µM* | 4.61µM* | 16.4µM* | i | ? | 5.17µM*
CCC(c1nnnn1-c1ccc2c(c1)OCCO2)N1CCN(c2ccc(C)cc2)CC1 (centres undefined) | ? | -14.0% | 18.4µM* | i | -9.6% | ?
COc1cccc(CNC(=O)CCCn2ccc3cc(S(=O)(=O)N4CCCC4)ccc32)c1 | ? | -25.7% | ? | i | -24.9% | ?
O=[N+]([O-])c1cc(-c2cnc3ccccc3n2)ccc1Cl | -9.1% | -5.4% | i | i | -4.9% | 7.6%
Clc1ccc(-c2nc3ccc(Cl)cn3c2Cc2cccc(Cl)c2)cc1 | ? | ? | i | i | ? | ?
O=C(Nc1nnc(C2CC2)o1)c1ccc(S(=O)(=O)N2CCc3ccccc3C2)cc1 | ? | -2.6% | i | ? | -4.8% | -23.7%
O=C(CCS(=O)(=O)Cc1ccccc1)N1CCc2ccccc2C1 | -12.5% | -2.4% | i | 16.4µM* | 3.8% | ?
c1ccc(-c2noc(-c3ccncc3)n2)nc1 | ? | ? | ? | i | 11.2µM* | ?
COc1ccc(N2C(=O)[C@@H]3C[C@H]2CN3Cc2cccn2-c2ccc(Cl)cn2)c(C)c1 | ? | · | · | · | · | -0.8%[9.04 µM]
Oc1ccccc1/C=N/Nc1ncc(Br)cn1 | 7.31µM* | ? | ? | ? | -2.5% | 9.2µM*
